Assay results as given in PubChem BioAssay (EPA / NIEHS).
Active and inactive are the calls of the source. How the source made its calls: active means hit-call score of the fitted dose curve at least 0.9, where 1 is the maximum; inactive means score below 0.9.

What follows are compounds tested against Transcriptional activator Myb (Homo sapiens) (UniProt P10242) (assay: ATG_Myb_CIS: Attagene CIS-FACTORIAL HepG2 Assay for human Myeloblastosis (Myb) Proto-Oncogene Transcription Factor (AID 2282986)). Details: HepG2 Attagene CIS-FACTORIAL Myb reporter transcription; actives raise or lower the signal.
Sequence of Transcriptional activator Myb (Homo sapiens) (P10242 whole entry, looked up): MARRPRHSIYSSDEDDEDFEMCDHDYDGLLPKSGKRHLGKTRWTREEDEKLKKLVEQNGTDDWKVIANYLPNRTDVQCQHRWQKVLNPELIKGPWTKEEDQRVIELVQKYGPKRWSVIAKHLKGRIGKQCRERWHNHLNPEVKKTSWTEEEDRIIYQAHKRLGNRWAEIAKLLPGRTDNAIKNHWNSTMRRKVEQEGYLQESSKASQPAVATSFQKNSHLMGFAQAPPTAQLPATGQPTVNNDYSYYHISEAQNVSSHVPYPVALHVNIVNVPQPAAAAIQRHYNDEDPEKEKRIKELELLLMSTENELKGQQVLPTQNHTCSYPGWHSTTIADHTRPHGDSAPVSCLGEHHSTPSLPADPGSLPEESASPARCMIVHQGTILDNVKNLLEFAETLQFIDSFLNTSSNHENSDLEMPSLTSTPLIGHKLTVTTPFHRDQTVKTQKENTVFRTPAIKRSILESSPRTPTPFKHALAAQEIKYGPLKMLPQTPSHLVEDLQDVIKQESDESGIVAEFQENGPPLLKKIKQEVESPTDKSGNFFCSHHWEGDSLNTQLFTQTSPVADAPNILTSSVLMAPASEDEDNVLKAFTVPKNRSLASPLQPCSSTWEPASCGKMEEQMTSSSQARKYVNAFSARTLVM
Description: ATG_CIS is a cell-based, multiplexed-readout assay that uses HepG2, a human liver cell line, with measurements taken at 24 hours after chemical dosing in a 24-well plate.ATG_Myb_CIS is one of 52 assay component(s) measured or calculated from the ATG_CIS assay. It is designed to make measurements of mRNA induction, a form of inducible reporter, as detected with fluorescence intensity signals by Reverse transcription polymerase chain reaction (RT-PCR) and Capillary electrophoresis technology.Data from the assay component ATG_Myb_CIS was analyzed into 1 assay endpoint. This assay endpoint, ATG_Myb_CIS, was analyzed with bidirectional fitting relative to DMSO as the negative control and baseline of activity. Using a type of inducible reporter, measures of mRNA for gain or loss-of-signal activity can be used to understand the reporter gene at the transcription factor-level as they relate to the gene MYB. Furthermore, this assay endpoint can be referred to as a primary readout, because this assay has produced multiple assay endpoints where this one serves a reporter gene function. To generalize the intended target to other relatable targets, this assay endpoint is annotated to the dna binding intended target family, where the subfamily is MYB proteins.
Human liver HepG2 cells are transiently transfected with multiple reporter transcription units (MRTUs) in 6-well plates using FuGene 6 reagent (Roche; 3 ml FuGene/1 mg DNA). The MRTU constructs are regulated by a cis-regulating element (promoter). […] A major difference between the CIS and TRANS system is that in CIS activities of endogenous TFs are measured, whereas the TRANS assay evaluates changes in activities of exogenous, chimeric NR-Gal4 proteins. […] At the end of 24 hour incubation, total RNA was isolated using TriZol reagent (Invitrogen). The isolated RNA is then reverse-transcribed using oligo(dT) primer and Mo-MLV reverse transcriptase (Invitrogen) with DNAse I (Ambion) treatment for 30 min. The one-tenth of the produced cDNA was amplified by PCR using Taq DNA polymerase (Invitrogen) and two reporter sequence-specific primers. The PCR products were fluorescently labeled by primer extension with 6-arboxyfluorescein (6-FAM) 5'-labeled reporter sequence-specific primer (2 min at 95 C, 20 s at 68 C and 10 min at 72 C) and these products were digested with 5U of HpaI (New England Biolabs) for 2h at 37 C. The fragments were purified using Qiaquick PCR columns (Qiagen), analyzed on an ABI 3130xL genetic analyzer (Applied Biosystems) with peak positions identified by using a set of X-rhodamine (ROX)-labeled MapMarker1000 molecular weight standards (BioVentures). The raw capillary electrophoresis data was processed using Attagraph software (Attagene).
c1ccc(Nc2ccccc2)cc1 was tested, and the outcome was “inactive”.
With O=C(O)C1(C(=O)Nc2ccc(Cl)cc2Cl)CC1 the outcome was “inactive”.
In the case of CCCCOC(=O)[C@@H](C)Oc1ccc(Oc2ccc(C(F)(F)F)cn2)cc1, the outcome is reported as “inactive”.
COC(=O)c1ccccc1S(=O)(=O)NC(=O)Nc1nc(OC(F)F)cc(OC(F)F)n1 was tested, and the outcome was “inactive”.
With O=C(Nc1ccc([N+](=O)[O-])cc1Cl)c1cc(Cl)ccc1O the outcome was “inactive”.
CSC(=O)c1cccc2nnsc12 was tested, and the outcome was “inactive”.
With COCCO the outcome was “inactive”.
For N#CSCSc1nc2ccccc2s1, the outcome was “inactive”.
For COC(=O)c1ccc(CNS(C)(=O)=O)cc1S(=O)(=O)NC(=O)Nc1nc(OC)cc(OC)n1, the outcome was “inactive”.
With O=C(c1ccccc1)C1CCCCC1 the outcome was “inactive”.
COC(=O)c1cccc(C)c1S(=O)(=O)NC(=O)Nc1nc(OCC(F)(F)F)nc(N(C)C)n1 was tested, and the outcome was “inactive”.
CCOC(=O)c1ccc(O)cc1 was tested, and the outcome was “inactive”.
In the case of Cc1nn(C)c(Oc2ccccc2)c1C=NOCc1ccc(C(=O)OC(C)(C)C)cc1, the outcome is reported as “inactive”.
With C=CCOC(Cn1ccnc1)c1ccc(Cl)cc1Cl (stereo not given) the outcome was “inactive”.
For OB(O)O, the outcome was “inactive”.
With CC1(C)C(C=C(Cl)Cl)C1C(=O)OCc1cccc(Oc2ccccc2)c1 (stereo not given) the outcome was “inactive”.
In the case of CCCN(CCC)C(=O)SCC, the outcome is reported as “inactive”.
In the case of Oc1ccc(C(c2ccc(O)cc2)C(Cl)(Cl)Cl)cc1, the outcome is reported as “inactive”.
In the case of CCSC(=O)N(CC(C)C)CC(C)C, the outcome is reported as “inactive”.
For CCOC(=O)C(C)Oc1ccc(Oc2cnc3cc(Cl)ccc3n2)cc1 (stereo not given), the outcome was “inactive”.
CCOC(=O)COc1cc(-n2ncc(C(F)(F)F)c(C)c2=O)c(F)cc1Cl was tested, and the outcome was “inactive”.
In the case of COC(=O)CSc1cc(N=c2sc(=O)n3n2CCCC3)c(F)cc1Cl, the outcome is reported as “inactive”.
With CCCOC(=O)NCCCN(C)C the outcome was “inactive”.
COC(=O)c1c(Cl)nn(C)c1S(=O)(=O)NC(=O)Nc1nc(OC)cc(OC)n1 was tested, and the outcome was “inactive”.
With CC(=O)S[C@@H]1CC2=CC(=O)CC[C@]2(C)[C@H]2CC[C@@]3(C)[C@@H](CC[C@@]34CCC(=O)O4)[C@H]12 the outcome was “inactive”.
For CCOC(=O)[C@H](C)Oc1ccc(Oc2nc3ccc(Cl)cc3o2)cc1, the outcome was “inactive”.
For C#CCOC(=O)[C@@H](C)Oc1ccc(Oc2ncc(Cl)cc2F)cc1, the outcome was “inactive”.
With CCOC(=O)NCCOc1ccc(Oc2ccccc2)cc1 the outcome was “inactive”.
For CCN(Cc1c(F)cccc1Cl)c1c([N+](=O)[O-])cc(C(F)(F)F)cc1[N+](=O)[O-], the outcome was “inactive”.
In the case of COc1c(Cl)ccc(Cl)c1C(=O)O, the outcome is reported as “inactive”.
In the case of CCCCOCCOCCOCc1cc2c(cc1CCC)OCO2, the outcome is reported as “inactive”.
CCCOC(=O)c1ccc(C(=O)OCCC)nc1 was tested, and the outcome was “inactive”.
In the case of O=C(c1ccc(O)cc1O)c1ccc(O)cc1O, the outcome is reported as “inactive”.
N[C@@H](Cc1cc(I)c(Oc2ccc(O)c(I)c2)c(I)c1)C(=O)O was tested, and the outcome was “inactive”.
With COC(=O)c1ccccc1C(=O)O the outcome was “inactive”.
For C[C@]12CC[C@@H]3c4ccc(O)cc4C[C@@H](CCCCCCCCCS(=O)CCCC(F)(F)C(F)(F)F)[C@H]3[C@@H]1CC[C@@H]2O (stereo not given in full), the outcome was “inactive”.
For CC(C)CCCCCCc1ccc(O)cc1, the outcome was “inactive”.
For CC(C)(C)[C@@H](O)[C@@H](Cc1ccc(Cl)cc1)n1cncn1, the outcome was “inactive”.
COC(=O)c1ccc(I)cc1S(=O)(=O)NC(=O)Nc1nc(C)nc(OC)n1 was tested, and the outcome was “inactive”.
CCCCC(CC)COC(=O)c1ccccc1C(=O)O (stereo not given) was tested, and the outcome was “inactive”.
